{"source": "PubChem BioAssay AID720697", "about": "(Broad Institute, 2013)", "note": "Measured potencies and affinities stand elsewhere. Records with an inconclusive call do not appear. Unmarked numbers belong to inactive results. Calls of active or inactive are those of the source.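 Rule for the calls: active = signal loss with fitted half-maximal concentration at or below twice the top valid tested dose in every test run; inconclusive = runs disagree, flat 30 to 70% signal loss, or poor fit; inactive = all runs flat, opposite direction, or potency beyond limit.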"}
{"assay": "HEK293T cytotoxicity, dose response, cytotoxicity control for miR-122 modulator project, cell-based, inhibitor set, cherry-pick, set 2 (AID 720697);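 note: 0% = median of neutral control wells and -100% = MG132 positive control wells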", "settings": "HEK293T viability, CellTiter-Glo luminescence, 48 h; series mostly up to 26 µM"}
{"smiles": "CCCC(NS(=O)(=O)c1ccc(Br)cc1)C(=O)O", "note": "(stereo not drawn)", "outcome": "inactive"}
{"smiles": "CCCNC(=O)C[C@H]1CC[C@H]2[C@@H](COc3ccc(NC(=O)c4cc(F)cc(F)c4)cc3C(=O)N2C)O1", "outcome": "inactive"}
{"smiles": "Cc1cc(C(=O)Nc2ccc3c(c2)C(=O)N(C)[C@@H]2CC[C@@H](CC(=O)N[C@H](C)c4ccccc4)O[C@H]2CO3)no1", "outcome": "inactive"}
{"smiles": "C/C=C/c1ccc2c(c1)O[C@H](CN(C)C(=O)NCCC)[C@H](C)CN([C@@H](C)CO)S2(=O)=O", "outcome": "inactive"}
{"smiles": "CN(C)CCNc1ncnc2c1sc1nc(N3CCOCC3)c3c(c12)CC(C)(C)SC3", "outcome": "inactive"}
{"smiles": "CCN(CC)CCNC(=O)c1ccc(NC(=O)c2cn(-c3ccc(F)cc3)nc2-c2cccc(OC)c2)cc1", "activity change, negative = cytotoxicity": "-17.7% [at 6 µM]"}
{"smiles": "CCC(=O)N1[C@H](CN(C(C)C)S(C)(=O)=O)[C@H](c2ccccc2)[C@@H]1CO", "outcome": "inactive"}
{"smiles": "CN1C(=O)c2cc(NC(=O)c3cccc(F)c3)ccc2OC[C@@H]2O[C@H](CC(=O)NC3CCC3)CC[C@@H]21", "outcome": "inactive"}
{"smiles": "Cc1cc(C(=O)N/N=C/c2cc(Br)ccc2OC(=O)c2ccccc2)n[nH]1", "outcome": "inactive"}
{"smiles": "CNC(=O)C[C@@H]1CC[C@H]2[C@@H](COc3ccc(NC(=O)C(C)C)cc3C(=O)N2C)O1", "outcome": "inactive"}
{"smiles": "COCC(=O)Nc1ccc2c(c1)C(=O)N(C)[C@@H]1CC[C@H](CC(=O)NC3CCCC3)O[C@H]1CO2", "outcome": "inactive"}
{"smiles": "CCCC(=O)Nc1ccc2c(c1)C(=O)N(C)[C@@H]1CC[C@H](CC(=O)N3CCc4ccccc4C3)O[C@H]1CO2", "outcome": "inactive"}
{"smiles": "CCC(=O)N1C[C@H]2[C@@H](c3ccccc31)[C@H](CO)N2Cc1cc(F)ccc1F", "outcome": "inactive"}
